Drawing on PMC7862700, “An all-to-all approach to the identification of sequence-specific readers for epigenetic DNA modifications on cytosine”, this text covers binding signal for one sequence.

Holding throughout (assay): DAPPL (digital affinity profiling via proximity ligation, sequencing); 10 mM Tris-HCl pH 7.5, 50 mM NaCl, 1 mM DTT, 4% glycerol, room temperature, 30 min; GST-TFs on glutathione beads, 16-mer random dsDNA library, 0.1% formaldehyde crosslink after washing; high values mean tight binding
The target of one experiment is T1, FLI1 (Homo sapiens, UniProt Q01543 1-452).
T1 sequence: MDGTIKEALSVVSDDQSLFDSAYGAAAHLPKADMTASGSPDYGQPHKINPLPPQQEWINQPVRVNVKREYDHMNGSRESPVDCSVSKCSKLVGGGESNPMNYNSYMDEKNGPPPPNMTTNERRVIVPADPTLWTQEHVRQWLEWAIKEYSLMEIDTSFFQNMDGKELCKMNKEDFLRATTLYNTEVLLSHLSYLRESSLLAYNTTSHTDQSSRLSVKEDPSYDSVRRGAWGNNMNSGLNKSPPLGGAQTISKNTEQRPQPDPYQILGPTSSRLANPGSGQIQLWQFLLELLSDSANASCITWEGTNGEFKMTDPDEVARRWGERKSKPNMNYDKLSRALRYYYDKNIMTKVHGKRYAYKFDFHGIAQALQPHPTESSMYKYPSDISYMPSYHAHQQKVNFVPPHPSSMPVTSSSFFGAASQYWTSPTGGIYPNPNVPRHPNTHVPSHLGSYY
As to conditions: protein: recombinant; tags: N-terminal GST; dsDNA, one strand shown. The method in brief: (§1)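 Sequencing on an Illumina NextSeq500 followed washing, crosslinking with 0.1% formaldehyde, proximity ligation (BsaI/T4 ligase, 1 h, 37 °C) and PCR amplification of pools that had been incubated for 30 min at room temperature with 200 nmole of a random double-stranded 16-mer DNA library in Tris/NaCl/DTT/glycerol buffer. Each pool held DNA-barcoded human transcription factors, expressed in yeast as GST fusions and captured on glutathione beads, plus a tag-only sample. Binding signal is a hexamer's read frequency for a factor divided by its frequency in the tag-only sample.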

A further experiment deals with T2, ELK1 (Homo sapiens, UniProt P19419 1-428).
T2 sequence: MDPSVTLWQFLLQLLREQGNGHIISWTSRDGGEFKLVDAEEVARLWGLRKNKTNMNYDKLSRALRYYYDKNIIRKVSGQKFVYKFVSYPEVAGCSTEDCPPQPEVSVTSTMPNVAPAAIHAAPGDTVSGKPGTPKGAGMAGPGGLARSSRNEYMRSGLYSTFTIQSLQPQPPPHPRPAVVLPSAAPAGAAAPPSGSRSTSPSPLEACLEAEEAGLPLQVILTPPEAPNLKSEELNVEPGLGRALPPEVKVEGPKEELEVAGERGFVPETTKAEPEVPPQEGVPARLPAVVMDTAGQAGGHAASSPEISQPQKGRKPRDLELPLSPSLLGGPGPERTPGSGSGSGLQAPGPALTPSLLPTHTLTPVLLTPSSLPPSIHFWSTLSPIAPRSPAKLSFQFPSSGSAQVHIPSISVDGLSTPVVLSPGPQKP
As to conditions: protein: recombinant; tags: N-terminal GST; dsDNA, one strand shown. The method in brief:
as §1

The next experiment deals with T3, GABPA (Homo sapiens, UniProt Q06546 1-454).
T3 sequence: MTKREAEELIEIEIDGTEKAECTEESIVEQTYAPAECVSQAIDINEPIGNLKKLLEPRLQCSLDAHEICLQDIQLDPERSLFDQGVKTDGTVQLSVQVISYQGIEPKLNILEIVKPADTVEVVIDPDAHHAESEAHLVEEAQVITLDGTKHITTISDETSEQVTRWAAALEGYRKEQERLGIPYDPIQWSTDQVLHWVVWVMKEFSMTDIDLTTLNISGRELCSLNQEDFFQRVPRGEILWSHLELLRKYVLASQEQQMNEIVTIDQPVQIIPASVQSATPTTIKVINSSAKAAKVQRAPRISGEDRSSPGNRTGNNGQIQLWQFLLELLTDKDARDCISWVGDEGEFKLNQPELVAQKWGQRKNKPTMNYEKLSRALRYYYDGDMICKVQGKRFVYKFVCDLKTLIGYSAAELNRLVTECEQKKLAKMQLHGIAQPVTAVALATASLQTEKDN
As to conditions: protein: recombinant; tags: N-terminal GST; dsDNA, one strand shown. In a few lines:
as §1

The target of the next experiment is T4, ERG (Homo sapiens, UniProt P11308 1-479).
T4 sequence: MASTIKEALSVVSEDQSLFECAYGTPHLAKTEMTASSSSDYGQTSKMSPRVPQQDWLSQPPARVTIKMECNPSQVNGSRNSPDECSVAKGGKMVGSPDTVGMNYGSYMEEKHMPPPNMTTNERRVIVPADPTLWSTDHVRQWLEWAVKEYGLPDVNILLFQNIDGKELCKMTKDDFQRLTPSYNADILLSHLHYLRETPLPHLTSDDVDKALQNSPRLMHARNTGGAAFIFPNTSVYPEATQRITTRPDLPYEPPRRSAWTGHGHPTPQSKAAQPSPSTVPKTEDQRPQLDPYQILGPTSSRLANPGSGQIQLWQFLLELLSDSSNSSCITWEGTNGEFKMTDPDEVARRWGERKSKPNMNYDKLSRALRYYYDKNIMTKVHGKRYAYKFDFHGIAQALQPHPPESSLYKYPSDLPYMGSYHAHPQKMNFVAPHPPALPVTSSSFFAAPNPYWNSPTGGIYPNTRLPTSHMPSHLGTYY
The settings on record: protein: recombinant; tags: N-terminal GST; dsDNA, one strand shown. In a few lines: as §1

The target of a further experiment is ELF1 (Homo sapiens, UniProt P32519 1-619). As to conditions: protein: recombinant; tags: N-terminal GST; dsDNA, one strand shown. In a few lines:
as §1

A further experiment has as its target T5, EHF (Homo sapiens, UniProt Q9NZC4 1-300).
T5 sequence: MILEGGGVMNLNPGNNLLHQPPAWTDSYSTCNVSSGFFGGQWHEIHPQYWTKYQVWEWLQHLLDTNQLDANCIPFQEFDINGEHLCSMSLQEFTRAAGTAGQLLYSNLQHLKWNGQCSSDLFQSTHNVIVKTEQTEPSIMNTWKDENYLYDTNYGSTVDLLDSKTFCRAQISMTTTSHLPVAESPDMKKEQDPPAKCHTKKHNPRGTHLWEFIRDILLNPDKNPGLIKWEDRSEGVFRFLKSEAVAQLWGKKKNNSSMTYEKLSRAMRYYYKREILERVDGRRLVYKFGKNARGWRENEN
As to conditions: protein: recombinant; tags: N-terminal GST; dsDNA, one strand shown. In a few lines: as §1

A further experiment deals with SPI1 (Homo sapiens, UniProt P17947 1-270). The settings on record: protein: recombinant; tags: N-terminal GST; dsDNA, one strand shown. The method in brief: as §1
The target in the next experiment is SPIB (Homo sapiens, UniProt Q01892 1-262). The settings on record: protein: recombinant; tags: N-terminal GST; dsDNA, one strand shown. The method in brief: as §1
Sequence of SPIB (Q01892 whole entry): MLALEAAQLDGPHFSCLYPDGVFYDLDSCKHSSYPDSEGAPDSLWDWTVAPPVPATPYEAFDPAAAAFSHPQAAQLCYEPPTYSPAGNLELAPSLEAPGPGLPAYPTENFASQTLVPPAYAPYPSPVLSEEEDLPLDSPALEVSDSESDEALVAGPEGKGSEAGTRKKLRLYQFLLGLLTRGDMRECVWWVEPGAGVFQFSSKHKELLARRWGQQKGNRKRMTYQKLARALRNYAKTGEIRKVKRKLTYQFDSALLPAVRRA
The next experiment concerns the target T6, ELK3 (Homo sapiens, UniProt P41970 1-407).
T6 sequence: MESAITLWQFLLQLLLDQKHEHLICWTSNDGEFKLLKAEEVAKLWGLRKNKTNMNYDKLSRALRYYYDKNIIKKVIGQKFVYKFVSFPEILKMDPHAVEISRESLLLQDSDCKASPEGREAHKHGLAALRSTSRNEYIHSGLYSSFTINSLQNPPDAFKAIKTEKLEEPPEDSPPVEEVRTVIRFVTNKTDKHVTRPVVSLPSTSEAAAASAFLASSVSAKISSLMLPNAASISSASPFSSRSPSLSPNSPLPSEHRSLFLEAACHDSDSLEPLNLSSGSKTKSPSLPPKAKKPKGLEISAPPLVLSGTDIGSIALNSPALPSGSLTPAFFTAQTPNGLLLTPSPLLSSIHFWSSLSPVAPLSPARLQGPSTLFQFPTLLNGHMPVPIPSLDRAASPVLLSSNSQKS
The settings on record: protein: recombinant; tags: N-terminal GST; dsDNA, one strand shown. The method in brief:
as §1

The next experiment addresses T7, FEV (Homo sapiens, UniProt Q99581 1-238).
T7 sequence: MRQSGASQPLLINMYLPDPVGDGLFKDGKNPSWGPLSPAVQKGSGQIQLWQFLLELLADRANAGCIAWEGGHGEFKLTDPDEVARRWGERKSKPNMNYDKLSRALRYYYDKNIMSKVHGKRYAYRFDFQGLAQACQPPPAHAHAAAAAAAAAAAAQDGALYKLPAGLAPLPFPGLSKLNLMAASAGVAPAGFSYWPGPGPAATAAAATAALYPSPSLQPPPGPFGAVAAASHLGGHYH
As to conditions: protein: recombinant; tags: N-terminal GST; dsDNA, one strand shown. In a few lines: as §1

A further experiment deals with ETV5 (Homo sapiens, UniProt P41161 1-510). As to conditions: protein: recombinant; tags: N-terminal GST; dsDNA, one strand shown. In a few lines: as §1
Sequence of ETV5 (P41161 whole entry): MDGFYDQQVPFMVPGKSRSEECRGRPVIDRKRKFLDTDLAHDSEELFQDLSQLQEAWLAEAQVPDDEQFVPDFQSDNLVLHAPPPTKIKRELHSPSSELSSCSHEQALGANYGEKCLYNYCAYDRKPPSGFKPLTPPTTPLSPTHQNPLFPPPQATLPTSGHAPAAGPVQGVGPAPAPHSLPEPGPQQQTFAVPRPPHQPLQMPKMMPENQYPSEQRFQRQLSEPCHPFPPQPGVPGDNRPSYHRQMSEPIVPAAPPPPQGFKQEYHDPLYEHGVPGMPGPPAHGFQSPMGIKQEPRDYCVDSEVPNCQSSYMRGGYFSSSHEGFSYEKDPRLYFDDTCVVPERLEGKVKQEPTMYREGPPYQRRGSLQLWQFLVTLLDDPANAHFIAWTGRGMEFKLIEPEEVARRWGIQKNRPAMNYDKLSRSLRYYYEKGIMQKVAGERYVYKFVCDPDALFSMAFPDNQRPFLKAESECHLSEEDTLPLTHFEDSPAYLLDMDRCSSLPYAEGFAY
The target of a further experiment is HSF1 (Homo sapiens, UniProt Q00613 1-529). As to conditions: protein: recombinant; tags: N-terminal GST; chain copies: 3; dsDNA, one strand shown. In a few lines: as §1
Sequence of HSF1 (Q00613 whole entry): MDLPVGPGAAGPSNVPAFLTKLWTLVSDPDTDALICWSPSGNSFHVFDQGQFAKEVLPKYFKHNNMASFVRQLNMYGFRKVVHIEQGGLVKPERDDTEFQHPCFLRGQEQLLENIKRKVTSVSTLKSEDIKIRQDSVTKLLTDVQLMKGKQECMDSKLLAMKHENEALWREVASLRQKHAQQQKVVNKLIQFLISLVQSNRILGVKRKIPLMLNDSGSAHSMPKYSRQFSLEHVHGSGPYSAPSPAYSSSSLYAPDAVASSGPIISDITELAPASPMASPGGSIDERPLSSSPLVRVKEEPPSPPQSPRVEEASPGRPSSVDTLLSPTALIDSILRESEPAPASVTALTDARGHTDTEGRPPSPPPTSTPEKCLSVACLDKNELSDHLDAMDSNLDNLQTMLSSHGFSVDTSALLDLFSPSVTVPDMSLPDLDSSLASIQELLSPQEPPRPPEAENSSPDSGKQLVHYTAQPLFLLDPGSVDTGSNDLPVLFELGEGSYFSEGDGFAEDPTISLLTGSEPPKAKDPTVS
A further experiment deals with T8, SPIC (Homo sapiens, UniProt Q8N5J4 1-248).
T8 sequence: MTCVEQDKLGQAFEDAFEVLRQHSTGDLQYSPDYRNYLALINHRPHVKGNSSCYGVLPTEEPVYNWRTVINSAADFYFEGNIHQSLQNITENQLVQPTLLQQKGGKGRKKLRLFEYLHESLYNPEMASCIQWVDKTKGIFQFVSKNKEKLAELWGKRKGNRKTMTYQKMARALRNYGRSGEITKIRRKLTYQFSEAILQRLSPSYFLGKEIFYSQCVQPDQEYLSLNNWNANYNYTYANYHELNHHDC
As to conditions: protein: recombinant; tags: N-terminal GST; dsDNA, one strand shown. The method in brief: as §1

A further experiment has as its target ELF4 (Homo sapiens, UniProt Q99607 1-663). As to conditions: protein: recombinant; tags: N-terminal GST; dsDNA, one strand shown. The method in brief: as §1
The next experiment has as its target T9, ELK4 (Homo sapiens, UniProt P28324-2 1-405).
T9 sequence: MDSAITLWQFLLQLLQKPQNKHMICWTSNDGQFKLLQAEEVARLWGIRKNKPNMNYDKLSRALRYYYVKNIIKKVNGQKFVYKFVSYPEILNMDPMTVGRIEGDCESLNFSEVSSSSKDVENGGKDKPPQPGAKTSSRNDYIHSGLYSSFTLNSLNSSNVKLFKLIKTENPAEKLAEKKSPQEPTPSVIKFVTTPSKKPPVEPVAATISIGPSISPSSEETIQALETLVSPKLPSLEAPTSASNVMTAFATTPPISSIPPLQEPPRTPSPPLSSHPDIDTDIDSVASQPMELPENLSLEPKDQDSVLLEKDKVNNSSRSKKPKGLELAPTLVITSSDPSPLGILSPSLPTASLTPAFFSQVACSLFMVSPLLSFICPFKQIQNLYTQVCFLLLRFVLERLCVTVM
As to conditions: protein: recombinant; tags: N-terminal GST; dsDNA, one strand shown. The method in brief:
as §1

Another experiment has as its target T10, ETV2 (Homo sapiens, UniProt O00321 1-342).
T10 sequence: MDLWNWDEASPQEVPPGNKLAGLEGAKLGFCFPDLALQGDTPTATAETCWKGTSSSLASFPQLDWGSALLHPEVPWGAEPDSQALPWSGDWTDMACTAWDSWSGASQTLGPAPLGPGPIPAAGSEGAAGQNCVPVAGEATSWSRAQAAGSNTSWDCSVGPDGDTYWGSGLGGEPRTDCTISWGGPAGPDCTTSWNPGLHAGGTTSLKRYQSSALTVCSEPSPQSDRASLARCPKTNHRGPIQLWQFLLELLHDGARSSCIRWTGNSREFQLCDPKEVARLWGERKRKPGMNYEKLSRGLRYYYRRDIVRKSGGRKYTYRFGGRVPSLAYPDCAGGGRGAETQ
The settings on record: protein: recombinant; tags: N-terminal GST; dsDNA, one strand shown. The method in brief: as §1

The target in another experiment is CRX (Homo sapiens, UniProt O43186 1-299). The settings on record: protein: recombinant; tags: N-terminal GST; dsDNA, one strand shown. The method in brief:
as §1

A further experiment deals with ETV1 (Homo sapiens, UniProt P50549 1-477). The settings on record: protein: recombinant; tags: N-terminal GST; dsDNA, one strand shown. In a few lines:
as §1

Sequence of ELF4 (Q99607 whole entry): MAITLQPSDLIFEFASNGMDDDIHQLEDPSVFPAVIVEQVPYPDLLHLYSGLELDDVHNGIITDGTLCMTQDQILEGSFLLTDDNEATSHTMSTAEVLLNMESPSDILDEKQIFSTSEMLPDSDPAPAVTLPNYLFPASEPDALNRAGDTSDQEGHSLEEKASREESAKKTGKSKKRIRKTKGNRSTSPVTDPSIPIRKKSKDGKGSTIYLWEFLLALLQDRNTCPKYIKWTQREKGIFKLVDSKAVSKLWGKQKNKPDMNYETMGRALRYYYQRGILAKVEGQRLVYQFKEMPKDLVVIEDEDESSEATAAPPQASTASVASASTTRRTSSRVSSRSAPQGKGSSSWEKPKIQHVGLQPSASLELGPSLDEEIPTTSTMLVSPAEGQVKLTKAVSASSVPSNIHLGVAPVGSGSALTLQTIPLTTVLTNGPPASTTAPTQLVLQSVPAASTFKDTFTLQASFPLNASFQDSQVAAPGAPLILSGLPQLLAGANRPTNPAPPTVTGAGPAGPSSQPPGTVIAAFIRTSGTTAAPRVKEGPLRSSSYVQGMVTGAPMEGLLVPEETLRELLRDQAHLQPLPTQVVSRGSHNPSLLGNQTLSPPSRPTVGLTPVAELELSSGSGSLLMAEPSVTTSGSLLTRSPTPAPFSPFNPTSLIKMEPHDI
Sequence of ELF1 (P32519 whole entry): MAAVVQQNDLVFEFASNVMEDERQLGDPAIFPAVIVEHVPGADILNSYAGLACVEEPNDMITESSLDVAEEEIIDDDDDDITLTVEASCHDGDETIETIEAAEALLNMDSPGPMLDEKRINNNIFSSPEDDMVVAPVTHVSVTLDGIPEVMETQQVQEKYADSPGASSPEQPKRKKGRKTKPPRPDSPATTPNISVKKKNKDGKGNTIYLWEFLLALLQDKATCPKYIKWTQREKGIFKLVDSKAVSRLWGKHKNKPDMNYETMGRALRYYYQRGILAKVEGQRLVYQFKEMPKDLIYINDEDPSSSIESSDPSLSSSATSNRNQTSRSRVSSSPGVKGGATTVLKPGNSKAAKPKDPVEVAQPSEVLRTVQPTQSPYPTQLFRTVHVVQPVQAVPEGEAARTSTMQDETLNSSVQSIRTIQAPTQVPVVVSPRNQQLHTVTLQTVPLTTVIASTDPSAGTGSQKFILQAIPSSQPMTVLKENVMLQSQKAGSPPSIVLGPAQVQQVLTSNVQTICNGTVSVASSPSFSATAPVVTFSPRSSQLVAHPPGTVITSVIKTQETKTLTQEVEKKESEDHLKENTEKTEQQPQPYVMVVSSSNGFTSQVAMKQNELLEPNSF
Sequence of ETV1 (P50549 whole entry): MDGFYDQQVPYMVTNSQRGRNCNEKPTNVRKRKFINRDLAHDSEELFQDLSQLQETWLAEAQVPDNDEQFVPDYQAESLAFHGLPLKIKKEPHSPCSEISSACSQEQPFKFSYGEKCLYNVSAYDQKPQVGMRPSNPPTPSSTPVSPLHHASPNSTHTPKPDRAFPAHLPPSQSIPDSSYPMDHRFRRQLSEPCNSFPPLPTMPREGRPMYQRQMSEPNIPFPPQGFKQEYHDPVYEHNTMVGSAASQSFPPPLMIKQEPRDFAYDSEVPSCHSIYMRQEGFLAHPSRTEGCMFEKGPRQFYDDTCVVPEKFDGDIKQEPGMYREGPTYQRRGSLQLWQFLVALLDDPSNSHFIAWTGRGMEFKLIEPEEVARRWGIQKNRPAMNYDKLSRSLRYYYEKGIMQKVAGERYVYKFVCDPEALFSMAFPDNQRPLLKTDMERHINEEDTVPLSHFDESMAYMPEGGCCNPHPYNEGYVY
Sequence of CRX (O43186 whole entry): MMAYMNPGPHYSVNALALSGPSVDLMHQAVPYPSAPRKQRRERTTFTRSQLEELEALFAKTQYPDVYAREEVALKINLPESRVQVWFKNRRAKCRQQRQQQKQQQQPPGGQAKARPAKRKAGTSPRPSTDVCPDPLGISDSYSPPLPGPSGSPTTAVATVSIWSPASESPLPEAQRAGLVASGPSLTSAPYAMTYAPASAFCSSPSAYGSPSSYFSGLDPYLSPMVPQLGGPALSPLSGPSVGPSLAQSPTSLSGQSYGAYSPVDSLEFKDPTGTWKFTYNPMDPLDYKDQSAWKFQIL

As to TATCTG, the binding signal with FLI1 is 1.3 fold enrichment (6-mer frequency, TF over GST control); in the experiment with ELK1, 1.12 fold enrichment (6-mer frequency, TF over GST control); in the experiment with GABPA, 1.21 fold enrichment (6-mer frequency, TF over GST control); with ERG, 1.25 fold enrichment (6-mer frequency, TF over GST control); with ELF1 it was 1.26 fold enrichment (6-mer frequency, TF over GST control); in the experiment with EHF, 1.16 fold enrichment (6-mer frequency, TF over GST control). For the same sequence, the binding signal with SPI1 is 1.21 fold enrichment (6-mer frequency, TF over GST control); in the experiment with SPIB, 1.16 fold enrichment (6-mer frequency, TF over GST control); with ELK3, 1.21 fold enrichment (6-mer frequency, TF over GST control); with FEV, 1.15 fold enrichment (6-mer frequency, TF over GST control); with ETV5 it was 1.15 fold enrichment (6-mer frequency, TF over GST control); in the experiment with HSF1, 1.36 fold enrichment (6-mer frequency, TF over GST control). In addition, the binding signal with SPIC is 1.17 fold enrichment (6-mer frequency, TF over GST control); with ELF4 it was 1.14 fold enrichment (6-mer frequency, TF over GST control); with ELK4, 1.25 fold enrichment (6-mer frequency, TF over GST control); with ETV2, 1.33 fold enrichment (6-mer frequency, TF over GST control); with CRX it was 1.46 fold enrichment (6-mer frequency, TF over GST control); with ETV1, 1.2 fold enrichment (6-mer frequency, TF over GST control).
